Screening data from PubChem.
The list is not random: actives were taken first. Their share in the collection is about 21%.
CHX counter – Cycloheximide Counterscreen for Small Molecule Inhibitors of Shiga Toxin | cell reporter, cycloheximide protein synthesis inhibition counterscreen | max response, % | 300,000 compounds, 12% hits; in the data active = max response mostly above about 13%, no sharp cut-off; inactive = mostly below about 14%; also: read at 38.3 µM for the half of the compounds with a filed dose; 0% is about no effect
Shiga inhibitor – A qHTS for Small Molecule Inhibitors of Shiga Toxin. Vero cells, Shiga toxin protein synthesis inhibition reporter. inhibition, % at 38.7 µM. 290,000 compounds, 9.2% hits; in the data active = inhibition mostly above about 28%, no sharp cut-off; inactive = mostly below about 43%; also: 0% is about no effect
HCV inhibitor – qHTS Assay for Inhibitors of Hepatitis C Virus (HCV). Huh7.5.1 HCVcc-Cre infection, luciferase reporter, 44 h. Potency, µM (highest dose often 41.8 µM), for the others: at the highest dose activity change, negative = inhibition, most hits filed as inhibitors. 340,000 compounds, 3.4% hits. AID 651820, 2012; also: potency is read from the fitted curve at half-maximal effect; % is scaled to controls: 0 for no effect and ±100 for the full control effect
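Seed cells (1,000/well) for 4 h; treat with compound and infect with HCVcc-Cre, moi about 0.5. Incubate 44 h, then detect luciferase activity.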
Pf growth 96h – Primary qHTS for delayed death inhibitors of the malarial parasite plastid, 96 hour incubation; P. falciparum luciferase reporter growth, 96 h; Potency, µM (titrated, usually from 28.7 µM), without a hit: at the highest dose activity change, negative = inhibition, most hits filed as inhibitors; 320,000 compounds, 6.9% hits; AID 504834, 2011; also: potency is read from the fitted curve at half-maximal effect; % is scaled to controls: 0 for no effect and ±100 for the full control effect
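Cell-based qHTS: luciferase-tagged P. falciparum in erythrocytes (2% hematocrit, 0.05% parasitemia final) incubated with compounds for 96 hours, 37 C, 5% CO2; luciferase detection reagent then added and luminescence measured.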
AMA1-RON2 inh – qHTS for Inhibitors of AMA1-RON; Towards Development of Antimalarial Drug Lead: Primary Screen. Plasmodium falciparum AMA1 (3D7) - RON2 peptide interaction. AlphaScreen AMA1-biotinylated RON2 peptide binding. Potency, µM (highest dose often 58.2 µM), without a hit: at the highest dose activity change, negative = inhibition, usual class: inhibitors. 360,000 compounds, 0.2% hits. AID 720542, 2013;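 also: potency is read from the fitted curve at half-maximal effect; 0% = vehicle wells and -100% = peptide control; nearly all actives have a fitted effect of over 45% in size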
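AMA1 (3D7) with his tag at 25 nM final met compounds first, then biotinylated RON2 peptide at 25 nM; detection used donor plus acceptor beads, 10 µg/mL apiece, read by AlphaScreen after 30 min at room temperature.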
Pf growth 48h – Primary qHTS for delayed death inhibitors of the malarial parasite plastid, 48 hour incubation; P. falciparum luciferase growth in erythrocytes, 48 h; Potency, µM (series often up to 28.7 µM), for the others: top-dose activity change, negative = inhibition, actives largely listed as inhibitors; 310,000 compounds, 5.9% hits; also: potency is read from the fitted curve at half-maximal effect; % is scaled to controls: 0 for no effect and ±100 for the full control effect
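Growth was read as firefly luciferase luminescence after a 48 h, 37 C, 5% CO2 exposure of compounds to reporter-bearing P. falciparum cultures (0.1% parasitemia, 2% hematocrit final) in Albumax-supplemented RPMI 1640.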
Numbers without * were called inactive; ? = inconclusive; . = no result shown. Unless noted, calls follow the shape of the dose curve; as a rule, active = well fitted curve in the direction sought with a large enough effect; inconclusive = small, poorly fitted or top-dose-only effect, or another doubt; inactive = no such curve, though single readings can be large; an effect the other way counts as inactive or inconclusive.

SMILES	CHX counter	Shiga inhibitor	HCV inhibitor	Pf growth 96h	AMA1-RON2 inh	Pf growth 48h
Cc1nc2ccccc2n1Cc1ccccc1	-0.8	.	?	?	9.8%	-0.7%
O=C(Cn1c(=O)c(CNc2ccccc2)cc2cc3c(cc21)OCCO3)Nc1ccccc1Cl	12.7	21.3	.	.	.	.
CCOC(=O)N1CCN(C(=O)CN(Cc2ccc(Cl)cc2)S(=O)(=O)c2ccc(C)cc2)CC1	27.4	-16.6	?	1.85µM*	0.4%	.
COC(=O)c1c(NC(=O)c2ccco2)sc2c1CCN(C(C)C)C2	0.6	-7.1	-23.0%	?	16.4%	-0.9%
Cc1ccc(CSc2nc(N)cc(N)n2)cc1	25.0*	.	18.8%	1.3%	-6.1%	93.2%
Cc1cccc(/C(N)=N/OC(=O)c2cccc3ccccc23)c1	20.6*	59.2*	.	0.2%	.	-73.4%
CCC(C)NC(=O)c1ccc(CSCc2ccccc2Cl)o1 (stereo not given)	23.2*	28.8	?	18.3%	-5.9%	7.38µM*
CC(=O)Nc1ccc(CN2C(=O)C(C)ON=C2c2ccccc2-c2ccco2)cc1 (stereo not given)	.	.	.	.	7.4%	.
Cc1cccc(NC(=O)c2cnn(-c3ccccc3)c2C)c1C	27.3*	41.2*	4.3%	16.3%	21.7%	28.7%
COc1ccc(OC)c(C2=Nn3c(nnc3-c3ccccc3OC)SC2)c1	13.1	7.9	.	.	.	.
N=C1/C(=C\c2ccc(OCc3ccccc3)cc2)C(=O)N=C2SC(N3CCCC3)=NN12	27.1*	45.3*	.	-27.3%	.	3.1%
CCC1CCCCN1S(=O)(=O)c1ccc2[nH]c(=O)ccc2c1 (stereo not given)	1.0	-5.9	7.4%	3.29µM*	-0.5%	11.4%
O=C(NCCCN1CCOCC1)C(c1ccccc1)c1ccccc1	-3.1	-7.5	7.3%	14.4%	-3.6%	16.8%
CCOc1ccc(NC(=S)c2ccncc2)cc1	15.0	25.9	?	9.28µM*	0.6%	33.3%
COC(=O)c1c(NC(=O)c2ccco2)sc(C)c1C	-3.1	-10.8	?	.	-11.4%	5.7%
Cc1cc(S(=O)(=O)N2CCOCC2)ccc1NC(=O)c1ccc(F)cc1	-3.6	.	-13.4%	-0.6%	5.4%	-22.7%
Cc1cc(C)c(OCC(O)CN2CCN(C(=O)c3ccccc3)CC2)c(C)c1 (stereo not given)	-1.4	-6.9	-11.3%	6.57µM*	-27.0%	?
O=S1(=O)NC(CC2=CCCCC2)C2CCCCC2O1 (stereo not given)	-2.8	-3.7	7.2%	-4.2%	5.7%	6.6%
O=C(COc1coc(CN2CCCc3ccccc32)cc1=O)Nc1cccc([N+](=O)[O-])c1	.	.	?	6.57µM*	6.4%	?
O=c1oc2cc(Br)ccc2n1Cc1ccccc1	1.3	-15.1	-5.6%	47.8%	1.9%	13.5%
COc1ccc(/C=N/Nc2nccnc2Cl)c(OC)c1	29.2*	78.1*	-29.9%	7.7%	29.3%	-12.3%
CCc1ccc(OCC(=O)Nc2ccc(N3CCN(S(C)(=O)=O)CC3)cc2)cc1	-1.1	6.6	23.1%	?	-17.1%	?
C[C@@H]1C(=O)N(S(=O)(=O)c2ccc([N+](=O)[O-])cc2)[C@H]1c1ccc(F)cc1	-1.6	-11.4	.	.	.	.
CC(Sc1ccccc1)C(=O)Nc1ccc(N2CCOCC2)cc1 (stereo not given)	8.6	34.4	18.1%	44.6%	-0.8%	.
Cc1cc(C(=O)CCC(=O)Nc2cccc(F)c2)c(C)s1	.	.	.	.	7.7%	.
SMILES	CHX counter	Shiga inhibitor	HCV inhibitor	Pf growth 96h	AMA1-RON2 inh	Pf growth 48h
CN1CCCCC1c1ccc(-c2cccnc2)nc1 (stereo not given)	15.6*	-9.3	-1.5%	1.9%	-10.3%	6.1%
CC(C)(C)c1ccc(-c2nnc(SCC(=O)NC3CC3)o2)cc1	.	.	-7.0%	1.31µM*	7.0%	2.08µM*
COc1ccc(C2CC(C(F)(F)F)n3nc(C(=O)N(C)Cc4cn(C)nc4C)c(Cl)c3N2)cc1 (stereo not given)	2.1	-2.3	-5.4%	0.0%	1.3%	14.7µM*
COc1ccccc1NC(=S)N/N=C1\CC(C)(C)Oc2ccc(O)cc21	-2.7	-8.4	10µM*	5.5%	89.9%	?
O=C1NC(=S)N/C1=C/c1cc([N+](=O)[O-])ccc1O	-1.8	-5.9	-20.1%	28.2%	16.5%	.
COc1ccc(CNc2ncnc3sccc23)cc1OC	-3.7	29.7	6.31µM*	-12.8%	3.4%	-19.9%
CN(Cc1ccccc1)C(=O)COC(=O)C1CCN(S(=O)(=O)c2cccs2)CC1	8.0	-2.9	-2.4%	-4.9%	-8.3%	25.8%
N#Cc1cccc(NC(=O)Cn2cnc(S(=O)(=O)N3CCc4ccccc43)c2)c1	-0.6	-10.7	?	4.65µM*	1.0%	-25.4%
COc1ccc(OC)c(S(=O)(=O)Nc2ccc3[nH]c(=O)[nH]c3c2)c1	-3.1	-13.5	5.6%	-11.0%	-2.8%	11.5%
Cc1ncc(C[n+]2csc(CCOC(=O)C34CC5CC(CC(C5)C3)C4)c2C)c(N)n1	-2.6	-2.8	-3.8%	9.4%	-4.2%	-3.0%
O=C(NC(=S)Nc1ccc(CN2CCCCC2)cc1)c1cc2ccccc2o1	14.2*	24.0	7.2%	1.1%	11.2%	?
CCOc1ccc(/C=N/NC(=O)c2ccncc2)cc1OC	.	.	.	.	17.1%	.
COc1ccc2[nH]cc(C(=O)CN3CCN(C4CCCCC4)CC3)c2c1	-5.9	-17.7	-0.4%	30.5%	4.6%	-7.8%
Cc1ccc(CN2C(=O)c3ccccc3C2c2nnnn2C(C)C)cc1 (stereo not given)	.	.	.	.	-1.4%	.
O=C(O)c1cccnc1Cl	-2.8	15.6	9.2%	0.0%	-4.2%	18.4%
CCN1CCN(C(=O)N(CC(=O)Nc2ccc(C(N)=O)cc2)S(=O)(=O)c2ccc(C)cc2)CC1	.	.	29.9%	49.9%	2.2%	0.1%
CCOc1ccc(S(=O)(=O)N2CCCC(C(=O)N3CCOCC3)C2)cc1C (stereo not given)	-0.9	-5.9	-7.1%	26.1%	12.5%	-6.5%
O=C(COC(=O)c1ccco1)c1ccc(Cl)cc1	29.1*	103.6*	?	-6.1%	12.1%	10.7%
Cc1ccc2[nH]cc(C(=O)CN3CCN(C)CC3)c2c1	-4.1	-14.3	28.9%	?	0.6%	-5.1%
COc1ccc(C2=CC(=O)C[C@H](c3ccc(Cl)cc3)C2)cc1	.	.	?	?	5.8%	?
CCCn1nnnc1NCc1ccccc1Cl	-3.0	-6.2	13.6%	21.9%	-3.2%	-5.6%
O=C(/C=C/c1ccc(Cl)c(Cl)c1)Nc1cccnc1	.	.	?	.	7.1%	.
CC1(C)CC(=O)C(/C=N/n2cnc3ccccc3c2=O)=C(O)C1	13.7*	5.1	18.1%	?	72.3%	24.5%
